Experimental data: PubChem BioAssay AID1159580 (chemical genetic matrix, 2015)
“And” between values parts separate entries of the source, which are not always exact repeats. Identical values can stand only once. Among all 5,500 compounds or so, about 2,000 (36%) were called active. Another 18% or so got no clear call; they are omitted. Cut-off read from the data, not from the text of the source: active = normalized growth mostly below about 0.91 (no sharp cut-off); inconclusive = no clear call, values can overlap the other calls; inactive = mostly above about 0.92. This is one part of the list.

Experiment: chemical genetic growth profiling, strain panel (AID 1159580);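 note: tested at 20 µM; growth read once vehicle control cultures reached saturation at 30 °C; 1 = growth at the plate median or of vehicle wells; lower values mean less growth of the strain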
Settings: S. cerevisiae deletion strains, growth OD

Measured: normalized growth

CC1(C)C(=O)C=C[C@@]2(C)C1C[C@@H](O)[C@]1(C)C2CC[C@@]2(C)[C@H](c3ccoc3)OC(=O)[C@H]3O[C@]321 (stereo partly specified)
inactive: locus YAL021C, strain ccr4, hits give low values 0.988 | locus YAL026C, strain drs2, hits give low values 0.996 | locus YAL030W, strain snc1, hits give low values 0.995 | locus YBL061C, strain skt5, hits give low values 1 | locus YBR009C, strain hhf1, hits give low values 1 | locus YBR021W, strain FUR4, hits give low values 1 | locus YBR023C, strain chs3, hits give low values 1.01 | locus YBR171W, strain sec66, hits give low values 0.998 | locus YBR229C, strain ROT2, hits give low values 0.939 | locus YBR231C, strain swc5, hits give low values 1.01 | locus YBR279W, strain paf1, hits give low values 1 | locus YCL011C, strain gbp2, hits give low values 1.01 | locus YCL016C, strain dcc1, hits give low values 1 | locus YCL029C, strain bik1, hits give low values 0.969 | locus YCL061C, strain MRC1, hits give low values 0.998 | locus YCL069W, strain vba3, hits give low values 0.998 | locus YCR088W, strain abp1, hits give low values 0.999 | locus YDL005C, strain med2, hits give low values 0.999 | locus YDL035C, strain GPR1, hits give low values 0.956 | locus YDL040C, strain nat1, hits give low values 1 | locus YDL074C, strain BRE1, hits give low values 0.958 | locus YDL101C, strain DUN1, hits give low values 0.98 | locus YDL185W, strain tfp1, hits give low values 0.954 | locus YDL192W, strain arf1, hits give low values 0.979 | locus YDR001C, strain nth1, hits give low values 0.985 | locus YDR069C, strain doa4, hits give low values 1.01 | locus YDR101C, strain arx1, hits give low values 0.97 | locus YDR137W, strain rgp1, hits give low values 0.985 | locus YDR159W, strain sac3, hits give low values 1.01 | locus YDR162C, strain NBP2, hits give low values 0.949 | locus YDR195W, strain ref2 0.986 | locus YDR297W, strain sur2, hits give low values 1 | locus YDR318W, strain mcm21, hits give low values 0.972 | locus YDR334W, strain swr1, hits give low values 0.995 | locus YDR335W, strain msn5, hits give low values 0.996 | locus YDR388W, hits give low values 0.996 | locus YDR392W, strain spt3, hits give low values 1.01 | locus YDR502C, strain sam2, hits give low values 1 | locus YEL003W, strain gim4, hits give low values 1 | locus YEL037C, strain rad23, hits give low values 0.995 | locus YEL061C, strain CIN8 (second series), hits give low values 0.994 | locus YER015W, strain faa2, hits give low values 0.99 | locus YER016W, strain bim1, hits give low values 1 | locus YER110C, hits give low values 0.968 | locus YER111C, strain swi4, hits give low values 1 | locus YER155C, strain BEM2 (second series), hits give low values 1 | locus YER155C, strain BEM2, hits give low values 1.01 | locus YER167W, strain BCK2, hits give low values 0.973 | locus YFR010W, strain ubp6, hits give low values 0.984 | locus YGL078C, strain dbp3, hits give low values 0.992 | locus YGL086W, strain mad1, hits give low values 0.988 | locus YGL167C, strain pmr1, hits give low values 1.01 | locus YGL173C, strain kem1, hits give low values 1.01 | locus YGL227W, strain vid30, hits give low values 1.01 | locus YGL240W, strain doc1, hits give low values 1.01 | locus YGL248W, strain PDE1, hits give low values 0.961 | locus YGL253W, strain hxk2, hits give low values 1 | locus YGR135W, strain pre9, hits give low values 1.04 | locus YGR229C, strain SMI1, hits give low values 0.95 | locus YGR252W, strain gcn5, hits give low values 0.965 | locus YHR013C, strain ard1, hits give low values 1.01 | locus YHR027C, strain rpn1, hits give low values 0.986 | locus YHR030C, strain SLT2, hits give low values 0.966 | locus YHR079C, strain IRE1 (second series), hits give low values 0.99 | locus YHR079C, strain IRE1, hits give low values 0.936 | locus YHR094C, strain hxt1, hits give low values 0.978 | locus YHR129C, strain ARP1, hits give low values 0.987 | locus YHR142W, strain chs7, hits give low values 1.01 | locus YHR200W, strain rpn10, hits give low values 0.976 | locus YIL066C, strain RNR3, hits give low values 0.94 | locus YIL073C, strain SPO22, hits give low values 0.928 | locus YIL125W, strain kgd1, hits give low values 0.985 | locus YIR030C, strain dcg1, hits give low values 0.992 | locus YJL092W, strain hpr5, hits give low values 0.999 | locus YJL095W, strain BCK1 (second series), hits give low values 1 | locus YJL095W, strain BCK1, hits give low values 1.01 and 0.956 | locus YJL115W, strain asf1, hits give low values 0.997 | locus YJL129C, strain trk1, hits give low values 0.991 | locus YJL134W, strain LCB3, hits give low values 0.98 | locus YJL154C, strain vps35, hits give low values 0.992 | locus YJL164C, strain tpk1, hits give low values 1 | locus YJL166W, strain qcr8, hits give low values 1.01 | locus YJL168C, strain set2, hits give low values 0.998 | locus YJL187C, strain SWE1 (second series), hits give low values 1 | locus YJL187C, strain SWE1, hits give low values 1.02 | locus YJR043C, strain POL32, hits give low values 0.937
